As a reminder, the AC50 is the midpoint of the concentration-response curve, whichever way the signal moves.

Read-out in assay [1]: Monokine induced gamma interferon (MIG), CXCL9 (gene 4283)
In words: BSK_hDFCGF_MIG: BioMAP Diversity Plus: hDFCGF Assay for Monokine induced gamma interferon (MIG) Biomarker Activity (AID 2283063). The conditions noted are these: primary human foreskin fibroblasts; actives raise or lower the signal. Put shortly: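 ELISA read-out of MIG from primary human dermal fibroblasts 24 h post-dosing. Gain or loss of signal fitted bidirectionally, DMSO as baseline.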

Read-out in assay [2]: Matrix Metallopeptidase 1 (MMP1), MMP1 (gene 4312)
In words: BSK_hDFCGF_MMP1: BioMAP Diversity Plus: hDFCGF Assay for Matrix Metallopeptidase 1 (MMP1) Biomarker Activity (AID 2283064). To be noted: primary human foreskin fibroblasts; actives raise or lower the signal. Put shortly: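 Primary human foreskin fibroblasts in the hDFCGF system were dosed with test chemical, and MMP1 was measured by ELISA 24 h later. Values come from bidirectional curve fitting against the DMSO baseline.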

Read-out in assay [3]: Vascular cell adhesion molecule 1 (VCAM1), VCAM1 (gene 7412)
The assay is described as follows: BSK_hDFCGF_VCAM1: BioMAP Diversity Plus: hDFCGF Assay for Vascular cell adhesion molecule 1 (VCAM1) Biomarker Activity (AID 2283065).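 For AC50: VCAM-1 protein level quantified by ELISA after 24 h chemical exposure.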 To be noted: primary human foreskin fibroblasts; actives raise or lower the signal. Put shortly:
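Primary human foreskin fibroblasts (hDFCGF system) were dosed with chemical and VCAM-1 was measured by ELISA 24 h later. Bidirectional curve fitting used DMSO as negative control and activity baseline.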

Read-out in assay [4]: Plasminogen activator inhibitor-1 (PAI1), SERPINE1 (gene 5054)
The assay is described as follows: BSK_hDFCGF_PAI1: BioMAP Diversity Plus: hDFCGF Assay for Plasminogen activator inhibitor-1 (PAI1) Biomarker Activity (AID 2283066). The conditions noted are these: primary human foreskin fibroblasts; actives raise or lower the signal. Put shortly: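 Human foreskin fibroblast primary cells, 24 h chemical exposure; PAI-1 measured by ELISA. Bidirectional fitting relative to DMSO; parallel cultures stained with SRB for total protein to flag overt cytotoxicity.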

Read-out in assay [5]: Intercellular Adhesion Molecule 1 (ICAM1), ICAM1 (gene 3383)
In words: BSK_KF3CT_ICAM1: BioMAP Diversity Plus: KF3CT Assay for Intercellular Adhesion Molecule 1 (ICAM1) Biomarker Activity (AID 2283067). The conditions noted are these: primary human keratinocytes with fibroblasts; actives raise or lower the signal. Summed up:
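Human keratinocyte plus foreskin fibroblast primary co-culture was exposed to chemical for 24 h. ICAM-1 was then quantified by ELISA, and the data were fit bidirectionally against DMSO as the negative control and baseline.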

Read-out in assay [6]: Interferon-gamma inducible Protein 10 (IP10), CXCL10 (gene 3627)
In words: BSK_KF3CT_IP10: BioMAP Diversity Plus: KF3CT Assay for Interferon-gamma inducible Protein 10 (IP10) Biomarker Activity (AID 2283068). To be noted: primary human keratinocytes with fibroblasts; actives raise or lower the signal. Summed up: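 In a primary skin co-culture of keratinocytes and fibroblasts, IP-10 is quantified by ELISA at 24 h after dosing. SRB staining of parallel wells monitors overt toxicity. Curves are fitted both directions against DMSO.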

Assay [7] in a line: BSK_KF3CT_SRB: Viability Assessment in the BioMAP Diversity Plus: KF3CT Assay (AID 2283069).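 Note: total protein by sulforhodamine B staining as a cytotoxicity measure; read 24 h after compound addition.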 To be noted: primary human keratinocytes with fibroblasts. Summed up:
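Human primary keratinocyte plus foreskin fibroblast co-culture exposed to chemicals for 24 h. Total protein measured by 0.1% sulforhodamine B staining after 10% TCA fixation, read at 560 nm; bidirectional fitting versus DMSO baseline.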

Read-out in assay [8]: Interleukin-1 alpha (IL1a), IL1A (gene 3552)
In words: BSK_KF3CT_IL1a: BioMAP Diversity Plus: KF3CT Assay for Interleukin-1 alpha (IL1a) Biomarker Activity (AID 2283070). To be noted: primary human keratinocytes with fibroblasts; actives raise or lower the signal. Summed up:
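Human keratinocyte plus foreskin fibroblast primary co-culture, sampled 24 h after chemical dosing. IL-1a measured by ELISA; responses fitted bidirectionally against DMSO baseline (negative control), so gain or loss of signal both count.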

Read-out in assay [9]: TIMP metallopeptidase inhibitor 2 (TIMP2), TIMP2 (gene 7077)
In words: BSK_KF3CT_TIMP2: BioMAP Diversity Plus: KF3CT Assay for TIMP metallopeptidase inhibitor 2 (TIMP2) Biomarker Activity (AID 2283071). The conditions noted are these: primary human keratinocytes with fibroblasts; actives raise or lower the signal. Put shortly: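 Co-culture of human primary keratinocytes and foreskin fibroblasts, measured 24 h after chemical dosing. TIMP-2 quantified by ELISA and fitted in both directions relative to DMSO. Cytotoxicity checked in parallel cultures by SRB total-protein staining.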

Read-out in assay [10]: Transforming growth factor beta 1 (TGFb1), TGFB1 (gene 7040)
In words: BSK_KF3CT_TGFb1: BioMAP Diversity Plus: KF3CT Assay for Transforming growth factor beta 1 (TGFb1) Biomarker Activity (AID 2283072). The conditions noted are these: primary human keratinocytes with fibroblasts; actives raise or lower the signal. Put shortly:
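Human keratinocyte/foreskin fibroblast co-culture; TGF-b1 measured by ELISA 24 h after dosing, fitted bidirectionally versus DMSO. Cytotoxicity checked in parallel cultures by total protein (SRB staining, 560 nm).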

Read-out in assay [11]: C-C motif chemokine 2 (Homo sapiens) (UniProt P13500)
The assay is described as follows: BSK_KF3CT_MCP1: BioMAP Diversity Plus: KF3CT Assay for Monocyte Chemoattractant Protein 1 (MCP1/CCL2) Biomarker Activity (AID 2283073). The conditions noted are these: primary human keratinocytes with fibroblasts; actives raise or lower the signal. Summed up:
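Human keratinocyte plus foreskin fibroblast primary co-culture exposed to chemical for 24 h. MCP-1 levels measured by ELISA. Bidirectional curve fitting relative to DMSO negative control as baseline.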

Read-out in assay [12]: Matrix Metallopeptidase 9 (MMP9), MMP9 (gene 4318)
In words: BSK_KF3CT_MMP9: BioMAP Diversity Plus: KF3CT Assay for Matrix Metallopeptidase 9 (MMP9) Biomarker Activity (AID 2283074). The conditions noted are these: primary human keratinocytes with fibroblasts; actives raise or lower the signal. Summed up:
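Keratinocyte plus foreskin fibroblast human primary skin co-culture was dosed with chemical and MMP-9 was quantified by ELISA 24 h later. Bidirectional curve fitting used DMSO as negative control and activity baseline.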

Read-out in assay [13]: urokinase plasminogen activator (uPA), PLAU (gene 5328)
The assay is described as follows: BSK_KF3CT_uPA: BioMAP Diversity Plus: KF3CT Assay for urokinase plasminogen activator (uPA) Biomarker Activity (AID 2283075). The conditions noted are these: primary human keratinocytes with fibroblasts; actives raise or lower the signal. Summed up: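 Human keratinocyte plus foreskin fibroblast primary co-culture exposed to chemical for 24 h. uPA levels were quantified by ELISA, and activity was fitted bidirectionally against a DMSO negative-control baseline.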

Read-out in another assay: CD40, CD40 (gene 958)
The assay is described as follows: BSK_LPS_CD40: BioMAP Diversity Plus: LPS Assay for CD40 Biomarker Activity (AID 2283076). To be noted: primary human HUVEC with PBMC; actives raise or lower the signal. Summed up:
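Primary human umbilical vein endothelial cells co-cultured with peripheral blood mononuclear cells, LPS-stimulated, were dosed with chemical and read 24 h later. CD40 levels were measured by ELISA and fitted bidirectionally against DMSO as negative control and baseline.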

Read-out in assay [14]: E-selectin (Homo sapiens) (UniProt P16581)
The assay is described as follows: BSK_LPS_Eselectin: BioMAP Diversity Plus: LPS Assay for Eselectin Biomarker Activity (AID 2283077). To be noted: primary human HUVEC with PBMC; actives raise or lower the signal. Put shortly:
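Human umbilical vein endothelial cells co-cultured with peripheral blood mononuclear cells under LPS stimulation; E-selectin measured by ELISA 24 h after chemical dosing. Activity fitted bidirectionally against DMSO as negative control and baseline.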

Read-out in assay [15]: Interleukin-8 (IL8), CXCL8 (gene 3576)
The assay is described as follows: BSK_LPS_IL8: BioMAP Diversity Plus: LPS Assay for Interleukin-8 (IL8) Biomarker Activity (AID 2283078). To be noted: primary human HUVEC with PBMC; actives raise or lower the signal. Put shortly:
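Human umbilical vein endothelial cells co-cultured with PBMC were stimulated with LPS; IL-8 levels were measured by ELISA 24 h after chemical dosing. Activity was fitted bidirectionally against DMSO as negative control and baseline.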

A short description of assay [16]: BSK_LPS_SRB: Viability Assessment in the BioMAP Diversity Plus: LPS Assay (AID 2283079).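 Note: total protein by sulforhodamine B absorbance as a cytotoxicity measure; measured one day after compound addition.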 To be noted: primary human HUVEC with PBMC. Summed up: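 Human umbilical vein endothelial cells co-cultured with PBMC (LPS system) were dosed for 24 h. Total protein was stained with 0.1% sulforhodamine B after 10% TCA fixation, read at 560 nm, and fitted bidirectionally against DMSO baseline.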

Read-out in assay [17]: Interleukin-1 alpha (IL1a), IL1A (gene 3552)
In words: BSK_LPS_IL1a: BioMAP Diversity Plus: LPS Assay for Interleukin-1 alpha (IL1a) Biomarker Activity (AID 2283080). To be noted: primary human HUVEC with PBMC; actives raise or lower the signal. Summed up: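 Human umbilical vein endothelial cells co-cultured with peripheral blood mononuclear cells were LPS-stimulated and exposed to test chemicals for 24 h. IL-1 alpha was quantified by ELISA, with bidirectional curve fitting against DMSO as the negative control and baseline.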

Read-out in assay [18]: Monocyte Chemoattractant Protein-1 (MCP1), CCL2 (gene 6347)
The assay is described as follows: BSK_LPS_MCP1: BioMAP Diversity Plus: LPS Assay for Monocyte Chemoattractant Protein-1 (MCP1) Biomarker Activity (AID 2283081).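 Note: secreted MCP-1 protein quantified by ELISA in culture supernatant.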 The conditions noted are these: primary human HUVEC with PBMC; actives raise or lower the signal. Put shortly:
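HUVEC plus PBMC co-culture (human primary cells, LPS system) exposed to test chemical for 24 h; MCP-1 measured by ELISA. Bidirectional curve fitting against DMSO baseline; parallel SRB total-protein staining flags overt cytotoxicity.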

A short description of assay [19]: BSK_LPS_PGE2: BioMAP Diversity Plus: LPS Assay for Prostaglandin E2 (PGE2) Biomarker Activity (AID 2283082). The conditions noted are these: primary human HUVEC with PBMC; actives raise or lower the signal. Summed up: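 HUVEC plus human PBMC co-culture stimulated with LPS; secreted PGE2 quantified by ELISA 24 h after chemical dosing. Activity fitted bidirectionally against DMSO baseline; parallel SRB staining (0.1% SRB after 10% TCA fixation, 560 nm) flags overt cytotoxicity.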

The structures appear in SMILES notation. Activity calls are given as the source filed them. Rule for the calls: active = hit-call score of the fitted dose curve at least 0.9, where 1 is the maximum; inactive = score below 0.9.

E-selectin (Homo sapiens), sequence (P16581 whole entry, looked up): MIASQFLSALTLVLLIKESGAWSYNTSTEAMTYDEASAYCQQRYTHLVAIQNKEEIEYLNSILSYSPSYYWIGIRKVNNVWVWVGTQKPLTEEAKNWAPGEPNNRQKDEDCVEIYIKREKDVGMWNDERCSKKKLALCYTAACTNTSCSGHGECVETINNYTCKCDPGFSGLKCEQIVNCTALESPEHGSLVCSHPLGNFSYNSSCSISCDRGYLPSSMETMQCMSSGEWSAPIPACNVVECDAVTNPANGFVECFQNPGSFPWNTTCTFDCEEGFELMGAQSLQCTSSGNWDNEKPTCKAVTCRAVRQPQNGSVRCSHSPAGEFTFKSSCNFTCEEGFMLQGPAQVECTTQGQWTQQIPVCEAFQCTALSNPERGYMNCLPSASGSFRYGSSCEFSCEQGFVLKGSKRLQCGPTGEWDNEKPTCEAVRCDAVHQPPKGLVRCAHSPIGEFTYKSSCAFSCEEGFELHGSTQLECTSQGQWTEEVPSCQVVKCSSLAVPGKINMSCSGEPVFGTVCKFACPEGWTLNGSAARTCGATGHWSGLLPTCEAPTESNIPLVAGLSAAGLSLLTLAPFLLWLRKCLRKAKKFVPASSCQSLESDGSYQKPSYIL

`O=C(O)CC(O)C(=O)O` (stereo not drawn): the result in [1], in [2], in [3], in assay [4], in [5] and in assay [6] was inactive. For the same compound, the result in assay [7], in assay [8], in assay [9], in assay [10], in assay [11] and in assay [12] was inactive. Moreover, the outcome was “inactive” in assay [13]; “inactive” with CD40, CD40 (gene 958); “inactive” in assay [14]; “inactive” in assay [15]; “inactive” in assay [16]; “inactive” in assay [17].

As for `CCCCCCCCCCCCc1ccccc1`, the outcome in [1], in assay [2], in assay [3], in [4], in [5] and in assay [6] was inactive. Besides, the outcome in [7], in [9], in assay [10], in assay [11], in assay [12] and in [13] was inactive. The result in assay [14], in [15], in assay [16] and in [17] was inactive. Besides, in the assay with CD40, CD40 (gene 958), the half-maximal activity concentration (AC50) is 30.7 µM (active).

`CCCCC(CC)COC(=O)c1ccc(C(=O)OCC(CC)CCCC)cc1` (stereo not drawn): the result in assay [1], in [2], in [3], in assay [4], in [5] and in [6] was inactive. The outcome in assay [7], in [8], in [9], in [10], in assay [11] and in [12] was inactive. The outcome was “inactive” in assay [13]; “inactive” with CD40, CD40 (gene 958); “inactive” in assay [14]; “inactive” in assay [15]; “inactive” in [16]; “inactive” in assay [17].

`Cn1c(=O)cc(Oc2ccc(F)cc2F)c2cnc(NCC(C)(C)O)nc21`: the result in assay [1], in [4], in assay [5], in assay [6], in assay [7] and in [8] was inactive. Moreover, the outcome in assay [9] was “inactive”; in assay [10], “inactive”; in [11], “inactive”; in [12] it was “inactive”; in assay [13], “inactive”; with CD40, CD40 (gene 958), “inactive”. In [16], the outcome was inactive. For the same compound, the AC50 in assay [2] is 1.12 µM (active); in [3], 0.92 µM (active); in assay [14], 3.35 µM (active); in assay [15] it was 2.9 µM (active); in [17] it was 3.97 µM (active); in assay [18] it was 3.88 µM (active). In addition, the half-maximal activity concentration (AC50) in assay [19] was 1.76 µM (active).

For the origin of these results see PubChem BioAssay (EPA / NIEHS).
